Experimental data: PubChem BioAssay AID504832 (National Center for Advancing Translational Sciences (NCATS), 2011)
In all, about 310,000 compounds went through this assay and about 18,000 (5.8%) were called active. Where a call stands in place of a potency, no number is given. Inconclusive results (about 22%) are left out. Calls follow the shape of the dose curve; as a rule, active = well fitted inhibition curve with a large enough effect; inconclusive = small, poorly fitted or top-dose-only effect, or another doubt; inactive = no such curve, though single readings can be large or run the other way. The sample as a whole holds a higher share of actives than the screen did.
Potency is read from the fitted curve at half-maximal effect.

Assay: Primary qHTS for delayed death inhibitors of the malarial parasite plastid, 48 hour incubation
Conditions: P. falciparum luciferase growth in erythrocytes; series mostly up to 28.7 µM
Procedure, shortened: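 Firefly luciferase activity from engineered P. falciparum reports growth; inhibitors lower the luminescent signal. Cultures contained 2% hematocrit erythrocytes at 0.1% final parasitemia.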
With O=C(CCNS(=O)(=O)c1ccc(Br)cc1)NCC1CCCO1 (centres undefined) the Potency was “inactive”. For Cn1c(-c2ccc(C(F)(F)F)cc2)cc2onc(-c3ccccc3)c2c1=O, the Potency was “inactive”. For COc1cccc(-n2cc3c(c2-c2ccccc2)c(=O)n(C)c(=O)n3C)c1, the Potency was 5.22 µM (active). In the case of CC(C)[C@H](NC(=O)N1CCn2c1nc1ccccc12)C(=O)NC1CC1, the Potency is reported as “inactive”. In the case of COc1ccccc1CNC(=O)CN1CCC(n2cnc3cc(F)ccc32)CC1, the Potency is reported as 10.4 µM (active). With O=C(O)c1ccccc1C(=O)Nc1nc(-c2ccccc2)cs1 the Potency was “inactive”. With Cc1[nH]c2ccccc2c1C(=O)CN1CCCC(C)C1 (centres undefined) the Potency was “inactive”. For CC(C)CN(CC(C)C)C(=O)CN1c2cccc3cccc(c23)S1(=O)=O, the Potency was “inactive”. For O=C(NCCc1nnc2ccc(SCC(=O)N3CCOCC3)nn12)c1ccccc1, the Potency was “inactive”. With CCN(CC)C(=O)c1nc[nH]c1C(=O)N(C)Cc1ccccc1 the Potency was “inactive”. With Cc1cc(-c2ccc(S(=O)(=O)N3CCN(c4cccc(C(F)(F)F)c4)CC3)s2)on1 the Potency was “inactive”. For COc1ccc(C2=NO[C@@H]3C(=O)N(Cc4ccccc4)C(=O)[C@H]23)cc1OC, the Potency was “inactive”. In the case of CN1CCc2cc3c(cc2[C@H]1[C@@H]1OC(=O)c2c1ccc1c2OCO1)OCO3, the Potency is reported as “inactive”. In the case of CCC(NC(=O)C1CCCC1)c1ccc(C)cc1 (centres undefined), the Potency is reported as “inactive”. In the case of COc1ccccc1CN(C)c1nnnn1-c1ccccc1, the Potency is reported as “inactive”. In the case of COc1ccc(CN2CC(C(=O)NC3CCCCC3)CC2=O)cc1 (centres undefined), the Potency is reported as “inactive”. For Cn1c(=O)c2c(ncn2CC(=O)N2CCN(c3ccccc3)CC2)n(C)c1=O, the Potency was “inactive”. With Cn1c(=O)c2[nH]c(NCC3CCCO3)nc2n(-c2ccccc2)c1=O (centres undefined) the Potency was “inactive”. In the case of COc1ccc(CN2CCNC(=O)C2CC(=O)NCc2cn[nH]c2-c2ccccc2)c(F)c1 (centres undefined), the Potency is reported as “inactive”. With CCCC(=O)N(CCN1CCOCC1)c1nc2ccc(OCC)cc2s1 the Potency was “inactive”. For COc1cccc(-n2c(=S)sc3c(=O)n(-c4ccccc4C)c(SCC(=O)O)nc32)c1, the Potency was “inactive”. For Cc1cccc(NC(=O)C2CCN(C(=O)NC3CCCCC3)CC2)c1, the Potency was “inactive”. For COc1ccccc1N(C)S(=O)(=O)c1ccc(Cl)c(C(=O)Nc2ccncc2)c1, the Potency was 8.28 µM (active). In the case of NC(=O)c1c(NC(=O)c2ccccc2)sc2c1CCCC2, the Potency is reported as “inactive”. For COc1ccc(C(=O)Nc2ccc(C(=O)NCC3CCCO3)cc2)c(OC)c1OC (centres undefined), the Potency was “inactive”. For CCn1c(CC(=O)Nc2ccccc2C)nnc1SCC(=O)NC1=NCCS1, the Potency was “inactive”. For CC(=O)C(C)n1cnc2scc(-c3ccc(C)cc3)c2c1=O (centres undefined), the Potency was “inactive”. In the case of O=C(Nc1ccccc1N1CCOCC1)c1ccncc1, the Potency is reported as “inactive”. With CC(C)c1nnc(NC(=O)CCC(=O)N2CCN(c3cccc(Cl)c3)CC2)s1 the Potency was “inactive”. With CCN(c1ccccc1)S(=O)(=O)c1cccc(C(=O)O)c1 the Potency was “inactive”. In the case of CCN(CC(=O)NCCCN1CCOCC1)S(=O)(=O)c1cc(Cl)ccc1Cl, the Potency is reported as “inactive”. In the case of CC(C)N(Cc1ccccc1)C(=O)COC(=O)c1ccccc1SCC(=O)N1CCCC1, the Potency is reported as “inactive”. With Cc1cc(-c2csc(N)n2)c(C)n1Cc1ccccc1 the Potency was 11.7 µM (active). In the case of Cc1ccc(C(=O)O/N=C(\N)c2ccccn2)cc1Cl, the Potency is reported as “inactive”. In the case of CC(Sc1nn(-c2ccc(Cl)cc2)c(=S)s1)C(=O)NCC1CCCO1 (centres undefined), the Potency is reported as “inactive”. For Cc1cc(C)nc(S/C=C/C(=O)c2ccccc2)n1, the Potency was “inactive”. In the case of Cc1ccc(N2C(=O)C(Cc3ccccc3)NC2=S)cc1 (centres undefined), the Potency is reported as “inactive”. In the case of COc1ccc(C2CC(c3ccc([N+](=O)[O-])cc3)=NN2C(C)=O)cc1 (centres undefined), the Potency is reported as “inactive”. For CCCCCCC(=O)Nc1nc(C)c(-c2csc(Nc3cc(Cl)ccc3OC)n2)s1, the Potency was 4.65 µM (active). With O=S(=O)(/C=C/c1ccccc1)N1CCNCC1 the Potency was “inactive”. For Cc1ccc2c(c1)N(CC(=O)N1CCC(O)CC1)C(=O)CO2, the Potency was “inactive”. In the case of COc1ccc(N2C(=O)C(Cc3ccccc3)NC2=S)cc1 (centres undefined), the Potency is reported as “inactive”. In the case of COC(=O)c1cccc(N(CC(=O)NCC2CCCO2)C(=O)CCC(=O)Nc2cc(C)on2)c1 (centres undefined), the Potency is reported as “inactive”. In the case of NS(=O)(=O)c1ccc2nc(NC(=O)CS(=O)(=O)c3ccc(F)cc3)sc2c1, the Potency is reported as “inactive”. For Cc1ccc(C(=O)NNC(=O)C(C)Oc2ccc3ccccc3c2)o1 (centres undefined), the Potency was “inactive”. For O=C(c1ccccc1-c1ccccc1)N1CCOCC1, the Potency was “inactive”. In the case of CC(C)OC(=O)CN1C(=O)c2ccccc2C1=O, the Potency is reported as “inactive”. In the case of O=C(COc1ccc(Cl)cc1)Nc1ccc2oc(=O)ccc2c1, the Potency is reported as “inactive”. In the case of O=C(Nc1ccccc1C(=O)NCC1CCCO1)c1ccccc1F (centres undefined), the Potency is reported as “inactive”. In the case of C=CCOc1ccc(/C=C2/C(=O)ON=C2C)cc1OCC, the Potency is reported as “inactive”. For O=C(CNC(=O)c1ccc(Br)o1)NCC1CCCO1 (centres undefined), the Potency was “inactive”. In the case of CCOc1ccc(N(CC(=O)NCC2CCCO2)S(=O)(=O)c2ccc(C)cc2)cc1 (centres undefined), the Potency is reported as “inactive”. In the case of COc1ccc(-c2c3c(=O)n(C)c(=O)n(C)c3cn2NC(C)=O)cc1, the Potency is reported as “inactive”. With NC(=O)Nc1cccc(C(F)(F)F)c1 the Potency was “inactive”. For CS(=O)(=O)Nc1ccccc1C(=O)OCC(=O)NC1CC1, the Potency was “inactive”. For OC(CNCC1CCCO1)Cn1c2ccc(Br)cc2c2cc(Br)ccc21 (centres undefined), the Potency was 0.586 µM (active). In the case of Nc1nc(SCC(=O)Nc2ccc(Cl)cc2C(F)(F)F)n[nH]1, the Potency is reported as “inactive”. With CC1=NC2(CCCc3c2no[n+]3[O-])N(O)C1(C)C (centres undefined) the Potency was 7.38 µM (active). In the case of CCCCN(C(=O)CCNC(=O)NC12CC3CC(CC(C3)C1)C2)c1c(N)n(CCCC)c(=O)[nH]c1=O, the Potency is reported as 13.1 µM (active). For COc1ccc(C2=NN(C(=O)CCC(=O)O)C(c3cccs3)C2)cc1OC (centres undefined), the Potency was “inactive”. In the case of c1ccc(Cc2ccc(OCCn3ccnc3)cc2)cc1, the Potency is reported as 9.28 µM (active). In the case of CC1CCCN(CC(=O)Nc2cc(Cl)ccc2Oc2ccccc2)C1 (centres undefined), the Potency is reported as 14.7 µM (active). In the case of COc1cc(NS(=O)(=O)c2ccc(NC(=S)NC(=O)c3ccccc3)cc2)nc(OC)n1, the Potency is reported as “inactive”. With CCCc1nn2c(=O)cc(CSCC(=O)Nc3cccc(C)c3)nc2s1 the Potency was “inactive”. In the case of COc1ccc(OC)c(-c2csc(NC(=O)COC(=O)C3CC3)n2)c1, the Potency is reported as “inactive”. For COc1ccc2c(C)cc(SCC(=O)NCC3CCCO3)nc2c1 (centres undefined), the Potency was “inactive”. For COc1ccc(CN(C)C(=O)Cc2ccsc2)c(OC)c1OC, the Potency was 13.1 µM (active). With CN(C(=O)C1CCN(c2ncnc3c2nc2n3CCCCC2)CC1)C1CCCCC1 the Potency was “inactive”. In the case of CC(CN1CCC(n2nccc2NC(=O)C2CCCC2)CC1)c1ccccc1 (centres undefined), the Potency is reported as “inactive”. With CC(C)Cc1cc(C(=O)NCCc2ccccc2)no1 the Potency was “inactive”. For Nc1nc(Nc2ccccc2)nc(NCCO)c1[N+](=O)[O-], the Potency was “inactive”. With CCCCn1c(N)c(N(CCOC)C(=O)c2oc3ccc(OC)cc3c2C)c(=O)[nH]c1=O the Potency was “inactive”. For COc1ccc(C(=O)Nc2sc(C)c(C)c2CN2CCOCC2)cc1, the Potency was “inactive”. For Cc1cc(-c2ccc(S(=O)(=O)N3CCc4ccccc4C3)s2)on1, the Potency was “inactive”. In the case of CCOc1ccc(NC(=O)C(C)N2C(=O)c3ccccc3C2=O)cc1 (centres undefined), the Potency is reported as “inactive”. For O=C1CC(N2CCN(C(c3ccccc3)c3ccccc3)CC2)C(=O)N1 (centres undefined), the Potency was “inactive”. For CCOc1cc(C(C(=O)NCC2CCCO2)N(C(=O)Cn2nnc3ccccc32)c2cccc(OC)c2)ccc1O (centres undefined), the Potency was “inactive”. With COc1ccccc1N1CCN(C(=O)c2cc(-c3ccc(Cl)c(Cl)c3)on2)CC1 the Potency was “inactive”. In the case of Cc1ccnc(NS(=O)(=O)c2ccc(NC(=O)c3oc4ccc(F)cc4c3C)cc2)n1, the Potency is reported as “inactive”. With CCn1nccc1C(=O)Nc1ccc(S(=O)(=O)NC23CC4CC(CC(C4)C2)C3)cc1 the Potency was 6.57 µM (active). In the case of COC(=O)c1ccc(N2CCOCC2)c(NC(=O)c2ccc3c(c2)OCCO3)c1, the Potency is reported as “inactive”. In the case of CCOC(=O)C1CN(S(=O)(=O)c2ccc(OC)cc2)c2cc(Cl)ccc2O1 (centres undefined), the activity change, negative = inhibition is reported as -15.5% [at 0.00184 µM] (inactive). For CCCCCCCCCCCCN1C(=O)CSC1c1cccnc1 (centres undefined), the Potency was 1.85 µM (active). With O=C(Nc1cc(S(=O)(=O)N2CCOCC2)ccc1OCC(F)(F)F)c1ccc(N2CCCC2=O)cc1 the Potency was “inactive”. In the case of O=C(CCc1c[nH]c2ccccc12)NCCOc1ccccc1, the Potency is reported as “inactive”. In the case of CC1(C)CC(=O)C=C(c2ccc(Cl)c(C(F)(F)F)c2)C1, the Potency is reported as 5.86 µM (active). In the case of CC(C)Cc1nnc(NC(=O)CCc2ccccc2)s1, the Potency is reported as “inactive”. With COc1cccc(NC(=O)N2CCC(NC(=O)C(Cc3cccc(C)c3)NC(C)=O)CC2)c1 (centres undefined) the Potency was “inactive”. For Cc1cccc(CNS(=O)(=O)c2ccc(-c3cnc(C4CC4)o3)cc2)c1, the Potency was “inactive”. With O=C(O)c1cc2c(cc1NC(=O)c1c(F)cccc1Cl)OCCCO2 the Potency was “inactive”. In the case of O=C(COC(=O)c1cc(=O)[nH]c2ccccc12)NCc1cccc(Cl)c1, the Potency is reported as “inactive”. In the case of O=C(c1ccc(OC2CCN(C/C=C/c3ccc(F)cc3)CC2)cc1)N1CCCCC1, the Potency is reported as 11.7 µM (active). In the case of CCCOc1cccc(C(=O)NCCCNC(=O)c2cccnc2)c1, the Potency is reported as “inactive”. For CCC(C)[C@H](NC(=O)N1c2ccccc2NC(=O)[C@@H]1C(C)C)C(=O)N[C@@H](Cc1ccccc1)C(=O)O (some centres undefined), the Potency was “inactive”. For CCOC(=O)N1CCN(S(=O)(=O)c2ccc(Br)cc2)CC1, the Potency was “inactive”. With Cc1cccc2c1N(CC(=O)OC(C)C)C(=O)C2=O the Potency was “inactive”. With CCOC(=O)c1cc2c(=O)n3ccccc3nc2n(CC(C)C)c1=NC(=O)c1c(-c2c(F)cccc2Cl)noc1C the Potency was 2.33 µM (active). In the case of O=C(NCc1ccc2c(c1)OCO2)c1cc(F)c(F)cc1Cl, the Potency is reported as “inactive”. In the case of O=C(Oc1ccc(F)cc1)N1CCOCC1, the Potency is reported as “inactive”. For COc1ccc(NC(=O)N2CCC(Cc3ccccc3)CC2)cc1, the Potency was “inactive”. With CCOc1ccc(NC(=O)c2cc(C)nc3ccccc23)cc1 the Potency was “inactive”. In the case of O=C(CN1C(=O)S/C(=C\c2ccccc2Cl)C1=O)NC1C=CS(=O)(=O)C1 (centres undefined), the Potency is reported as “inactive”. In the case of CC(C)c1ccc(OCC(O)Cn2cnc3ccccc32)cc1 (centres undefined), the Potency is reported as 11.7 µM (active). For O=C(NCCc1ccc(F)cc1)c1n[nH]c2ccccc12, the Potency was “inactive”.
